Results published in PubChem BioAssay (NCI).
Where “and” joins values, the source holds several entries; their conditions need not be identical. Equal entries are not always repeated. The panel holds about 83,000 compounds, 20% with a hit somewhere; the sample as a whole holds those more often.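 96-well plates, one dose, 48 hours. Percent growth reported; active if below 10.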

Key:
Experiment in all cases: NCI-60 one-dose screen, 48 h (100 = growth as untreated, 0 = no growth, -100 = all killed)
NCI-H23 lung = test system: NCI-H23 lung
NCI-H226 lung = test system: NCI-H226 lung
NCI-H322M lung = test system: NCI-H322M lung
HOP-62 NSCLC = test system: HOP-62 NSCLC
NCI-H460 lung = test system: NCI-H460 lung
HOP-92 NSCLC = test system: HOP-92 NSCLC
NCI-H522 lung = test system: NCI-H522 lung
A549/ATCC NSCLC = test system: A549/ATCC NSCLC
786-0 renal = test system: 786-0 renal
COLO 205 colon = test system: COLO 205 colon
DU-145 prostate = test system: DU-145 prostate
K-562 leukemia = test system: K-562 leukemia
MALME-3M melanoma = test system: MALME-3M melanoma
MDA-MB-231 breast = test system: MDA-MB-231 breast
RXF 393 renal = test system: RXF 393 renal
SF-268 CNS = test system: SF-268 CNS
SF-295 CNS = test system: SF-295 CNS
SF-539 CNS = test system: SF-539 CNS
UACC-257 melanoma = test system: UACC-257 melanoma
M14 melanoma = test system: M14 melanoma

Measured: growth

CC1(C)OB(c2ccc(Cn3cc(F)c(=O)[nH]c3=O)cc2)OC1(C)C
inactive: NCI-H23 lung; 10 µM 94.9% | NCI-H23 lung; 50 µM 68.3% | NCI-H226 lung; 10 µM 96.9% | NCI-H226 lung; 50 µM 64% | NCI-H322M lung; 10 µM 102% | NCI-H322M lung; 50 µM 86.4% | HOP-62 NSCLC; 10 µM 104% | HOP-62 NSCLC; 50 µM 63.9% | NCI-H460 lung; 10 µM 106% | NCI-H460 lung; 50 µM 34.2% | HOP-92 NSCLC; 10 µM 98.3% | HOP-92 NSCLC; 50 µM 33.2% | NCI-H522 lung; 10 µM 91% | NCI-H522 lung; 50 µM 10.3% | A549/ATCC NSCLC; 10 µM 98.9% | A549/ATCC NSCLC; 50 µM 75.8% | 786-0 renal; 10 µM 105% | 786-0 renal; 50 µM 81.4% | COLO 205 colon; 10 µM 120% | COLO 205 colon; 50 µM 36.4% | DU-145 prostate; 10 µM 113% | DU-145 prostate; 50 µM 84% | K-562 leukemia; 10 µM 110% | K-562 leukemia; 50 µM 29.7% | MALME-3M melanoma; 10 µM 97.2% | MALME-3M melanoma; 50 µM 44.7% | MDA-MB-231 breast; 10 µM 124% | MDA-MB-231 breast; 50 µM 86.1% | RXF 393 renal; 10 µM 99.7% | RXF 393 renal; 50 µM 59.9% | SF-268 CNS; 10 µM 94.7% | SF-268 CNS; 50 µM 68.7% | SF-295 CNS; 10 µM 102% | SF-295 CNS; 50 µM 85.5% | SF-539 CNS; 10 µM 101% | SF-539 CNS; 50 µM 61.4% | UACC-257 melanoma; 10 µM 103% | UACC-257 melanoma; 50 µM 67.3% | M14 melanoma; 10 µM 103% | M14 melanoma; 50 µM 44.9%

Clc1ccc(SSc2ccc(Cl)cc2)cc1
inactive: NCI-H23 lung; 10 µM unless noted 94.1% and 85.5% | NCI-H226 lung; 10 µM unless noted 104% and 79.5% | NCI-H322M lung; 10 µM unless noted 95.6% and 108% | HOP-62 NSCLC; 10 µM unless noted 102% and 98% | NCI-H460 lung; 10 µM unless noted 98.1% and 79.5% | HOP-92 NSCLC; 10 µM unless noted 76% and 74.2% | NCI-H522 lung; 10 µM unless noted 87.9% and 81.8% | A549/ATCC NSCLC; 10 µM unless noted 95.9% and 46.9% | 786-0 renal; 10 µM unless noted 96.5% and 66.8% | COLO 205 colon; 10 µM unless noted 99.6% and 113% | DU-145 prostate; 10 µM unless noted 103% and 109% | K-562 leukemia; 10 µM unless noted 100% | MALME-3M melanoma; 10 µM unless noted 95% and 119% | MDA-MB-231 breast; 10 µM unless noted 107% and 62.2% | RXF 393 renal; 10 µM unless noted 96.1% and 86% | SF-268 CNS; 10 µM unless noted 94.4% and 72.4% | SF-295 CNS; 10 µM unless noted 103% and 93.8% | SF-539 CNS; 10 µM unless noted 99.5% and 88.7% | UACC-257 melanoma; 10 µM unless noted 91.5% and 98.3%

CNC(=O)c1cc(Oc2ccc(CC(=O)Nc3cc(C(C)(C)C)nn3C)cc2)ccn1
inactive: NCI-H23 lung; 1 µM 50% | NCI-H23 lung; 10 µM 49% | NCI-H23 lung; 30 µM 48.9% | NCI-H226 lung; 10 µM 61.6% | NCI-H226 lung; 30 µM 49.4% | NCI-H322M lung; 1 µM 92.5% | NCI-H322M lung; 10 µM 93.4% | NCI-H322M lung; 30 µM 105% | HOP-62 NSCLC; 1 µM 55% | HOP-62 NSCLC; 10 µM 77.6% | HOP-62 NSCLC; 30 µM 75.1% | NCI-H460 lung; 1 µM 79.4% | NCI-H460 lung; 10 µM 66.7% | NCI-H460 lung; 30 µM 80.7% | HOP-92 NSCLC; 1 µM 74.7% | HOP-92 NSCLC; 10 µM 93.5% | HOP-92 NSCLC; 30 µM 92.6% | NCI-H522 lung; 1 µM 74.3% | NCI-H522 lung; 10 µM 54.9% | NCI-H522 lung; 30 µM 71.7% | 786-0 renal; 1 µM 90.7% | 786-0 renal; 10 µM 100% | 786-0 renal; 30 µM 93.8% | COLO 205 colon; 10 µM 77.1% | COLO 205 colon; 30 µM 91.2% | DU-145 prostate; 1 µM 91.6% | DU-145 prostate; 10 µM 76.3% | DU-145 prostate; 30 µM 103% | K-562 leukemia; 1 µM 41.9% | K-562 leukemia; 10 µM 33.9% | K-562 leukemia; 30 µM 28.3% | MALME-3M melanoma; 1 µM 60.5% | MALME-3M melanoma; 10 µM 61.4% | MALME-3M melanoma; 30 µM 66% | MDA-MB-231 breast; 1 µM 78.6% | MDA-MB-231 breast; 10 µM 69.1% | MDA-MB-231 breast; 30 µM 71.9% | RXF 393 renal; 1 µM 98.3% | RXF 393 renal; 10 µM 79.9% | SF-268 CNS; 1 µM 86.9% | SF-268 CNS; 10 µM 70.9% | SF-268 CNS; 30 µM 98.7% | SF-295 CNS; 1 µM 58.1% | SF-295 CNS; 10 µM 37.1% | SF-295 CNS; 30 µM 33.9% | SF-539 CNS; 1 µM 67.1% | SF-539 CNS; 10 µM 66.7% | SF-539 CNS; 30 µM 69.2% | UACC-257 melanoma; 1 µM 60.5% | UACC-257 melanoma; 10 µM 55.7% | UACC-257 melanoma; 30 µM 47.7% | M14 melanoma; 1 µM 96.5% | M14 melanoma; 10 µM 88%
